Test results published in PubChem BioAssay (Tox21).
“And” between values parts separate entries of the source, which are not always exact repeats. Equal values may be shown once. Results filed as inconclusive are left out. Entries that show only a call come without a potency. Some structures have more than one record in an assay (separate samples or runs), and their calls can disagree. The source made the active and inactive calls. Unless noted, calls follow the shape of the dose curve; as a rule, active = well fitted curve in the direction sought with a large enough effect in the repeat runs; inconclusive = weak or mixed curves; inactive = no such curve, though single readings can be large; an effect the other way counts as inactive or inconclusive.

Experiments:
[1] = qHTS assay to identify small molecule antagonists of the estrogen receptor alpha (ER-alpha) signaling pathway using the BG1 cell line in the presence of 0.1 nM 17-beta-estradiol - cell viability counter screen (AID 1259241); also: nearly all actives have a fitted effect of over 40% in size
Outline: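 Following 5 days in phenol red-free medium with charcoal-stripped serum, VM7Luc4E2 cells received test compounds alongside 0.1 nM 17beta-estradiol (final) at 37C for 22 hr. Live cells were then quantified via protease-substrate fluorescence.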

[2] = qHTS assay to identify small molecule antagonists of the androgen receptor (AR) signaling pathway using the MDA cell line in the presence of 0.5 nM R1881 - cell viability counter screen (AID 1259242); also: nearly all actives have a fitted effect of over 45% in size
Outline: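 Fluorescence from CellTiter-Fluor, which reports protease activity of live cells, was read 30 min after reagent addition to MDA-kb2 cells that had been incubated 16 hr with compound and 0.5 nM R1881.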

[3] = molecular target: Estrogen receptor (Homo sapiens) (UniProt P03372); assay: qHTS assay to identify small molecule antagonists of the estrogen receptor alpha (ER-alpha) signaling pathway using the BG1 cell line in the presence of 0.1 nM 17-beta-estradiol (AID 1259244); also: nearly all actives have a fitted effect of over 50% in size; also: potency is read from the fitted curve at half-maximal effect
Sequence of Estrogen receptor (Homo sapiens) (P03372 whole entry, looked up): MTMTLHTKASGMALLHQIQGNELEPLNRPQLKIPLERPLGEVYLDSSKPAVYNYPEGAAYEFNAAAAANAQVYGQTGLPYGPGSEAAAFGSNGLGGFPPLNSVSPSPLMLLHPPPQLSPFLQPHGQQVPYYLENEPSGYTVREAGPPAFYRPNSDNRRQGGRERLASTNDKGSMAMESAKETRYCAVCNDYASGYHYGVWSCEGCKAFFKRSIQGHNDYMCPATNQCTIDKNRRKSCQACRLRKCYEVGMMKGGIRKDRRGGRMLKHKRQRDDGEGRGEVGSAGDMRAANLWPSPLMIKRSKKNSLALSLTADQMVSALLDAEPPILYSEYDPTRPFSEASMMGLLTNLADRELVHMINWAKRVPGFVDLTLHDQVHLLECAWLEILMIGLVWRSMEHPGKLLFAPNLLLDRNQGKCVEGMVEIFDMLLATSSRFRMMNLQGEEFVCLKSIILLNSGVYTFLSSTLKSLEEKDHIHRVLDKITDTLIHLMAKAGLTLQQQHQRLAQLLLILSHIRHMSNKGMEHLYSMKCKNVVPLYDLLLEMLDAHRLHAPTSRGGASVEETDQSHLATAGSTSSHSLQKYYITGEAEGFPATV
Outline: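 Quantitative high-throughput screen in VM7Luc4E2 cells: compound plus 0.1 nM E2 (final), 22 h, 37C, 5% CO2; ONE-Glo added, 30 min room temperature, luminescence measured.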

[4] = qHTS assay to identify small molecule HDAC inhibitors (AID 1259364); also: top concentration of the series differs between compounds; nearly all actives have a fitted effect of over 45% in size
Outline: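 Endogenous HDAC class I/II activity was measured in wild-type HCT-116 cells by HDAC-Glo luminescence after 2 h compound treatment.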

[5] = qHTS assay to identify small molecule HDAC inhibitors - cell viability counter screen (AID 1259365); also: series mostly up to about 92 µM; nearly all actives have a fitted effect of over 50% in size
Outline: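 HCT-116 wild-type, overnight attachment; 2hr drug exposure, 37C; CellTiter-Glo luminescent ATP readout after 30min RT.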

[6] = qHTS assay to identify small molecule agonists of the sonic hedgehog signaling (Shh) pathway - cell viability counter screen (AID 1259366); also: nearly all actives have a fitted effect of over 50% in size; also: potency is read from the fitted curve at half-maximal effect
Outline: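 Compounds in DMSO were pin-transferred onto 3T3 Gli1-Luc cells that had settled 4hr; plates then stood 24hr at 37C and 5% CO2. One hour before the end, CellTiter-Fluor was added and fluorescence recorded.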

[7] = qHTS assay to identify small molecule antagonists of the sonic hedgehog signaling (Shh) pathway - cell viability counter screen (AID 1259367); also: nearly all actives have a fitted effect of over 55% in size; also: potency is read from the fitted curve at half-maximal effect
Outline: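 After a 4 hr settling period, 3T3 Gli1-Luc cells were treated with DMSO-dissolved chemicals and conditioned medium, kept 24 hr at 37C in 5% CO2, and assayed for viability by CellTiter-Fluor fluorescence following 1 hr reagent incubation.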

[8] = qHTS assay to identify small molecule agonists of the sonic hedgehog signaling (Shh) pathway (AID 1259368; calls by dose curve;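 also: NIH/3T3-derived 3T3Gli1-Luc cells carrying a stable Gli1-driven firefly luciferase reporter; series mostly up to about 92 µM; nearly all actives have a fitted effect of over 15% in size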)
Outline: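 Luminescent signal was taken as a measure of Gli1-controlled luciferase expression in stably transfected NIH/3T3-derived cells that had been treated for 24 hr with compounds delivered in DMSO.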

[9] = qHTS assay to identify small molecule antagonists of the sonic hedgehog signaling (Shh) pathway (AID 1259369; calls by dose curve; also: nearly all actives have a fitted effect of over 45% in size; also: potency is read from the fitted curve at half-maximal effect)
Outline: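 Screening used 3T3Gli1-Luc cells at 2,000 per well, compounds delivered in DMSO, and conditioned medium as agonist stimulus; plates incubated 24hr at 37 C and 5% CO2 before a 30min luciferase step.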

Structure (SMILES) | Potency [1] | Potency [2] | Potency [3] | Potency [4] | Potency [5] | Potency [6] | Potency [7] | Potency [8] | Potency [9]
Oc1ccc(C(=C(Cl)Cl)c2ccc(O)cc2)cc1 | inactive | inactive | 61 µM (active) | inactive | inactive | inactive | inactive | inactive | 9.67 µM (active)
CCCN(CC)CC1COC2(CCC(C(C)(C)C)CC2)O1 (stereo unspecified) | inactive | inactive | inactive | inactive | – | inactive | inactive | inactive | inactive
CC(C)CCCCCOC(=O)c1ccccc1C(=O)OCCCCCC(C)C | inactive | inactive | – | inactive | inactive | inactive | inactive | inactive | –
Clc1ccc(COC(Cn2ccnc2)c2ccc(Cl)cc2Cl)cc1 (stereo unspecified) | inactive | inactive | – | inactive | inactive | 36 µM (active) and 27.2 µM (active) | 45.3 µM (active) and 27.2 µM (active) and inactive | inactive | –
OC(c1ccc(Cl)cc1)(c1ccc(Cl)cc1)C(Cl)(Cl)Cl | inactive | inactive | inactive | inactive | – | – | inactive | inactive | inactive
Oc1cccc(-c2ccccc2)c1 | inactive | inactive | inactive | – | inactive | inactive | inactive | inactive | –
CC(C)OC(=S)S | inactive | inactive | – | inactive | inactive | 30.6 µM (active) | 61.1 µM (active) | inactive | –
CC(=O)c1cc(C(C)(C)C)cc2c1CCC2(C)C | inactive | inactive | inactive | inactive | inactive | inactive | inactive | inactive | inactive
Clc1ccc(-c2ccc(Cl)c(Cl)c2Cl)c(Cl)c1Cl | inactive | inactive | inactive | inactive | inactive | inactive | inactive | inactive | inactive
Cc1cc(C)cc(OP(=O)(Oc2cc(C)cc(C)c2)Oc2cc(C)cc(C)c2)c1 | inactive | inactive | inactive | inactive | inactive | inactive | inactive | inactive | inactive
CS(=O)(=O)c1ccc(C(=O)C2C(=O)CCCC2=O)c([N+](=O)[O-])c1 | inactive | inactive | inactive | inactive | inactive | inactive | – | inactive | –
N#C/C=C/C#N | inactive | inactive | inactive | inactive | inactive | – | inactive | inactive | inactive
COc1ccc(OC)c(C=O)c1 | inactive | inactive | inactive | inactive | inactive | inactive | inactive | inactive | inactive
c1cc[c]([Sb]([c]2ccccc2)[c]2ccccc2)cc1 | inactive | inactive | – | inactive | inactive | inactive | inactive | inactive | 12.2 µM (active)
CC(C)[C@H](C(=O)OC(C#N)c1cccc(Oc2ccccc2)c1)c1ccc(OC(F)F)cc1 (stereo partly specified) | inactive | inactive | – | inactive | – | inactive | inactive | inactive | inactive
Clc1ccc(C(c2ccc(Cl)cc2)C(Cl)(Cl)Cl)cc1 | inactive | inactive | – | inactive | – | 48.9 µM (active) and inactive | inactive | inactive | –
Cl/C=C\CCl | inactive | inactive | – | inactive | inactive | inactive | inactive | inactive | inactive
COc1cc(N)c(Cl)cc1C(=O)NC1CN2CCC1CC2 (stereo unspecified) | inactive | inactive | – | inactive | inactive | inactive | inactive | inactive | inactive
ClC(Cl)=C(Cl)Cl | inactive | inactive | – | inactive | inactive | inactive | inactive | inactive | inactive
CCOc1cc(C(C)(C)C)ccc1C1COC(c2c(F)cccc2F)=N1 (stereo unspecified) | inactive | inactive | – | inactive | inactive | inactive | inactive | inactive | 2.95 µM (active)
